This passage reports Potency results from PubChem BioAssay AID485364 (National Center for Advancing Translational Sciences (NCATS), 2010).

Molecules are shown by their SMILES. Among all 360,000 compounds or so, about 11,000 (3.1%) were called active. Another 4% or so got no clear call; they are omitted. Calls come from the whole dose curve; as a rule, active = well fitted inhibition curve with a large enough effect; inconclusive = small, poorly fitted or top-dose-only effect; inactive = no such curve, though single readings can be large or run the other way. Shown is part of a subset that was picked to be rich in actives. A call without a number means that no potency is given here.
Potency is the fitted concentration of half-maximal effect.

This test addresses Schistosoma mansoni thioredoxin glutathione reductase (TGR) (UniProt Q962Y6). Nature of the test: qHTS Assay for the Inhibitors of Schistosoma Mansoni Peroxiredoxins. Note: nearly all actives have a fitted effect of over 60% in size. The following applies: purified TGR, DTNB reduction, TNB absorbance 405 nm; series mostly up to 114 µM. The gist of the method: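 Kinetic colorimetric format: TGR-catalysed, NADPH-driven DTNB reduction monitored via TNB absorbance. Enzyme dispensed at 20 nM; compound exposure 15 min at room temperature before reaction start.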
`COC(=O)c1scc(-c2ccccc2)c1S(=O)(=O)Nc1ccccc1`: the Potency result was “inactive”.

Turning to `CCOc1ccc(C2C3=C(CCCC3=O)N(CC(=O)O)C3=C2C(=O)CCC3)cc1`, the Potency was 44.7 µM (active).

Take `COc1ccc(-n2c(=O)c3c(c4cc(OC)ccc4n3C)n(Cc3cccc(C)c3)c2=O)cc1`: the Potency result was “inactive”.

Consider `COc1ccc2c(c1OC)C(=O)OC2c1c(O)nc(SC)n(-c2ccccc2)c1=O` (centres undefined), for which the Potency is 7.94 µM (active).

On to `Cn1c(C(=O)Nc2cccc(C(F)(F)F)c2)cc2c(=O)n3ccccc3nc21`, for which the Potency entry is “inactive”.

Take `Cc1ccc(NC(=O)c2cccnc2C(=O)Nc2ccc(C)cc2)cc1`: the Potency result was “inactive”.

Take `Cc1cc(=O)n(CC(=O)Nc2cccc([N+](=O)[O-])c2)c(-n2nc(C)cc2C)n1`: the Potency entry is “inactive”.

As for `CCCCOC(=O)CSc1ncnc2sc3c(c12)CCC(C)C3` (centres undefined), the Potency entry is “inactive”.

Take `CCN1N=C(c2ccccc2)CCC1=O`: the Potency result was “inactive”.

For `Cc1ccc(N(Cc2cc3ccccc3[nH]c2=O)C(=O)c2cccs2)cc1`, the Potency entry was “inactive”.

For the compound `CCCN1CN=C(NS(=O)(=O)c2ccc(NC(C)=O)cc2)NC1`, the Potency result is “inactive”.

In the case of `O=C(NC1CCCC1)c1cc(-c2ccccc2)on1`, the Potency entry was “inactive”.

Regarding `COc1ccccc1CNCc1ccc(C(=O)O)s1`, the Potency result is “inactive”.

`CCOc1ccc(S(=O)(=O)N(CC(=O)NCCSCc2ccc(C)cc2)c2ccccc2)cc1`: the Potency entry was “inactive”.

In the case of `O=C(OCN1C(=O)c2ccccc2C1=O)/C(=C\c1ccco1)NC(=O)c1ccccc1`, the Potency result was “inactive”.

For `CC(C)(C)NC(=O)NCc1ccco1`, the Potency entry is “inactive”.

In the case of `O=C(Nc1cccc(-c2nc3ccccc3o2)c1)c1cccc(Br)c1`, the Potency entry is “inactive”.

For the compound `CCOCCc1nn2c(=O)cc(COC(=O)CNC(=O)c3ccc(C(C)(C)C)cc3)nc2s1`, the Potency result is “inactive”.

On to `N#CC1=C(N)Oc2c(sc3ccccc23)C1c1ccco1` (centres undefined), for which the Potency was 31.6 µM (active).

For the compound `CCc1nc2nc(C)cc(Nc3ccc(F)c(Cl)c3)n2n1`, the Potency result is “inactive”.

With `O=C(CSc1oc(-c2ccc(F)cc2)nc1S(=O)(=O)c1ccc(Br)cc1)NC1CCCCC1`, the Potency result is “inactive”.

As for `Cc1ccccc1CN1CCNC(=O)C1CC(=O)NCCC1=CCCCC1` (centres undefined), the Potency result was “inactive”.

As to `CC1=C(C(=O)Nc2ccccc2)C(c2ccc(C)cc2)n2nc(SCc3ccccc3C)nc2N1` (centres undefined), the Potency entry is “inactive”.

Turning to `CC(C)S(=O)(=O)c1oc(-c2ccc(F)cc2)nc1S(=O)(=O)c1ccc(F)cc1`, the Potency was 2.24 µM (active).

As to `Cc1c(NC(=S)Nc2ccccc2)c(=O)n(-c2ccccc2)n1C`, the Potency result is “inactive”.

On to `COc1ccc(-n2nc(C(=O)NCCc3ccc(Cl)cc3)c3c4ccccc4n(C)c3c2=O)cc1Cl`, for which the Potency result was “inactive”.

In the case of `Cc1c(C(=O)N2CCCC2)oc2c1-c1nn(CC(=O)NCc3ccc(OC(C)C)cc3)cc1CC2`, the Potency result is “inactive”.

For the compound `Cc1ccc(NC(=O)CN2c3ccccc3S(=O)(=O)c3ccccc32)cc1F`, the Potency entry was “inactive”.

With `CCOc1ccc(N(CC(=O)Nc2cccc(OC)c2)S(C)(=O)=O)cc1`, the Potency result is “inactive”.

For `CCOC(=O)C(NC(=O)CC(C)C)(Nc1sc2c(c1C(N)=O)CCCC2)C(F)(F)F` (centres undefined), the Potency entry was “inactive”.

Take `CCOC(=O)C1(Cc2ccccc2C)CCCN(S(C)(=O)=O)C1` (centres undefined): the Potency result is “inactive”.

Turning to `COc1ccc(-c2csc(NC(=O)COC(=O)Cc3ccc(Cl)cc3Cl)n2)cc1`, the Potency result is “inactive”.

As for `COc1ccccc1CN1CCC(CNC(=O)c2cnn(-c3ccccc3Cl)c2C2CCN(C(=O)OC(C)(C)C)CC2)CC1`, the Potency entry is “inactive”.

Turning to `COc1cccc(N2CCN(C3CC(=O)N(c4ccc(Cl)cc4)C3=O)CC2)c1` (centres undefined), the Potency is 39.8 µM (active).

Consider `COc1cc(-c2noc(-c3ccc(N4CCCC4)c([N+](=O)[O-])c3)n2)cc(OC)c1OC`, for which the Potency entry is “inactive”.

Take `COC(=O)C1=C(C)NC2=C(C(=O)c3ccccc32)C1c1ccc(-c2ccc(C(=O)O)cc2)o1` (centres undefined): the Potency is 20 µM (active).

Turning to `O=C(CSCc1cccs1)N1CCCC1`, the Potency result was “inactive”.

`CCOc1ccc(/C=C(\C#N)c2nc3ccccc3c(=O)[nH]2)cc1OC`: the Potency result is “inactive”.

Regarding `Cc1ccc(OCC(=O)Nc2ccc(Cl)c(-c3nc4ccccc4[nH]3)c2)cc1C`, the Potency result is “inactive”.

With `COc1cc(NC(=O)c2cc3ccc4cccnc4c3[nH]2)cc(OC)c1OC`, the Potency result is “inactive”.

With `Cc1cc(NC(=O)C2CCC(CNS(=O)(=O)c3ccc(Br)s3)CC2)ccc1Br` (centres undefined), the Potency entry is “inactive”.

Turning to `COc1cccc(N(CC(=O)N2CCc3ccccc3C2)S(C)(=O)=O)c1`, the Potency result was “inactive”.

`Cc1cnc(C(=O)OCC(=O)Nc2ccc(Cl)cc2Cl)cn1`: the Potency result is “inactive”.

Consider `O=C(c1ccco1)N(Cc1nc2ccccc2c(=O)[nH]1)C1CCCC1`, for which the Potency entry was “inactive”.

`Cc1[nH]n(C)c(=O)c1C(=O)c1c(-c2c(Cl)cccc2Cl)noc1C`: the Potency was 25.1 µM (active).

For the compound `N=C1C(c2nc3ccccc3s2)=C(O)CN1NC(=O)c1ccc([N+](=O)[O-])cc1`, the Potency was 12.6 µM (active).

Take `O=C(COc1ccccc1F)OCc1cc(=O)n2nc(C3CCCCC3)sc2n1`: the Potency entry is “inactive”.

With `Cc1cc(C)cc(NC(=O)Cc2csc(C)n2)c1`, the Potency result was “inactive”.

`O=C1NC(=O)N(Cc2ccco2)C(=O)/C1=C\c1cccn1CCOc1ccccc1`: the Potency was 11.2 µM (active).

Take `CCc1ccc(NC(=O)N2CCN(C(=O)c3nsc4ccccc34)CC2)cc1`: the Potency result is “inactive”.

For `O=C(CCn1nnc2ccccc21)OCC(=O)c1ccc([N+](=O)[O-])cc1`, the Potency entry was “inactive”.

With `O=C(CSc1nc2c(c(=O)[nH]1)CN(Cc1ccc(F)cc1)CC2)Nc1ccccc1Cl`, the Potency entry was “inactive”.

For `C=CCn1c(CNC(=O)c2ccco2)nnc1SCC(=O)c1ccc(OC)cc1`, the Potency result was “inactive”.

For `Cc1ccc(C(=O)Nc2cc3c(cc2N2CCCC2)n(C)c(=O)c(=O)n3C)cc1`, the Potency entry was “inactive”.

With `CCC(C)c1ccc2oc(-c3ccc(NC(=O)c4cc5ccccc5o4)cc3)nc2c1` (centres undefined), the Potency entry was “inactive”.

In the case of `COc1ccc(Cn2ccn(Cc3cccc(OC)c3)c(=O)c2=O)cc1`, the Potency entry is “inactive”.

On to `Cc1cc(C)cc(OC(C)C(=O)Nc2nc3c(s2)CCCC3)c1` (centres undefined), for which the Potency result was “inactive”.

On to `CCc1cccc(C)c1Nc1c(-c2ccc(N(C)C)cc2)nc2ncccn12`, for which the Potency result was “inactive”.

As for `O=c1cc(-c2ccccc2)n2c(SCc3ccccc3)nnc2[nH]1`, the Potency result is “inactive”.

For `CCOC(=O)N1CCN(CC(=O)n2c(C)c(C)c3ccccc32)CC1`, the Potency entry was “inactive”.

For the compound `COc1ccccc1N(C(=O)Cn1nnc2ccccc21)C(C(=O)NCc1ccco1)c1ccc(C)o1` (centres undefined), the Potency was 44.7 µM (active).

For `CCOc1cccc2cc(-c3cn4c(n3)sc3cc(C)ccc34)c(=O)oc12`, the Potency entry is “inactive”.

On to `Cc1oc(-c2ccccc2F)nc1CN1CCC(C(=O)NCCc2ccc(Cl)cc2)CC1`, for which the Potency result is “inactive”.

As for `COc1ccc(Cn2ccc3nc(C)c(C(=O)Nc4ccc(C)c(F)c4)cc3c2=O)cc1`, the Potency result was “inactive”.

Consider `C=CC1C(OC2OC(CO)C(O)C(O)C2O)OC=C(C(=O)OC)C1CC1CC(=O)CC(CC(=O)CCc2ccc(O)cc2)O1` (centres undefined), for which the Potency result was “inactive”.

For the compound `CCc1cccc(C)c1NS(=O)(=O)c1ccc(-c2cc(C)no2)s1`, the Potency entry is “inactive”.

Consider `COc1cccc(NC(=O)CCNS(=O)(=O)c2ccc3c(c2)oc(=O)n3C)c1`, for which the Potency result was “inactive”.

For `Cc1oc(-c2ccccc2)nc1Cn1c(SCc2cccc(C(F)(F)F)c2)nc2cccnc21`, the Potency result is “inactive”.

As to `O=[N+]([O-])c1ccccc1NCc1ccc(Cl)cc1`, the Potency result is “inactive”.

On to `Cc1ccc2c(=O)cc(C(=O)Nc3sc4c(c3C(=O)NCc3cccnc3)CCCC4)oc2c1`, for which the Potency entry was “inactive”.

With `Cc1nnc(SCC(=O)N2CCOCC2)[nH]c1=O`, the Potency result was “inactive”.

Turning to `CCCC(O)(CCC)C(=O)NN(C(=O)CCl)c1cccc(C)c1`, the Potency is 25.1 µM (active).

Regarding `COc1ccc(N(C)C(=O)CCS(=O)(=O)c2cccc3nsnc23)cc1`, the Potency entry is “inactive”.

`CCOc1ccccc1NC(=O)C1=C(C)Nc2ncnn2C1c1ccc(NC(C)=O)cc1` (centres undefined): the Potency result was “inactive”.

Consider `COc1ccccc1C1=Nc2cccc3cccc(c23)N1`, for which the Potency result was “inactive”.

`Cc1cc2c(cc3c(SCc4cccc(Cl)c4)nnc(C)n32)o1`: the Potency entry was “inactive”.

With `COc1ccc(-c2cc(C(F)(F)F)n3nc(-c4ccccc4)cc3n2)cc1OC`, the Potency result was “inactive”.

For `c1ccc(C2c3[nH]c4ccccc4c3CCN2Cc2cccn2-c2cccnc2)nc1` (centres undefined), the Potency was 15.8 µM (active).

As for `Cc1nc2ccn(Cc3cccnc3)c(=O)c2cc1C(=O)N1CCN(c2ccccc2F)CC1`, the Potency result was “inactive”.

In the case of `CS(=O)(=O)C1=NN2C(=N)/C(=C\c3ccc(OCCOc4ccccc4)cc3)C(=O)N=C2S1`, the Potency entry is “inactive”.

As for `Cc1cccc(N2CCN(C(=O)c3ccc4c(c3)CCN4S(=O)(=O)c3ccccc3)CC2)c1C`, the Potency entry was “inactive”.

For the compound `O=C(CSCc1ccccc1)Nc1ccccc1`, the Potency entry was “inactive”.

As for `COc1ccc(OC)c(-c2nc(C(N)=O)c3c(n2)n(-c2ccc4c(c2)OCO4)c(=O)n3C)c1`, the Potency result was “inactive”.

On to `COc1ccc(OCCCn2c(C3CC(=O)N(c4ccc(F)cc4)C3)nc3ccccc32)cc1` (centres undefined), for which the Potency entry was “inactive”.

In the case of `Cc1cccc(C(C)C)c1NC(=O)C(NS(=O)(=O)c1cccc2nsnc12)c1ccccc1` (centres undefined), the Potency result was “inactive”.

As to `CS/C(=C\[N+](=O)[O-])Nc1ccc(C)cc1`, the Potency is 0.316 µM (active).

For `Cc1ccc(C2C=C(c3ccc(Cl)cc3)Nc3nc(NC(=O)CCC(=O)O)nn32)cc1` (centres undefined), the Potency is 17.8 µM (active).

Turning to `O=C1CN(C(=O)COC(=O)C2CC(=O)N(Cc3ccco3)C2)c2ccccc2N1` (centres undefined), the Potency was 39.8 µM (active).

As to `CCCN1CCN(CCCNC(=O)c2ccc3nc(Cc4ccccc4)oc3c2)CC1`, the Potency entry was “inactive”.

`CCOc1ccc(N2C(=O)/C(=C/c3ccc(C)o3)N(C)C2=S)cc1`: the Potency was 28.2 µM (active).

As for `O=C(Cn1ncc2c3ccccc3n(Cc3ccccc3)c2c1=O)NC1CCCCCC1`, the Potency entry was “inactive”.

With `CCOc1ccc(S(=O)(=O)c2cn(Cc3ccccc3)c3ccc(OCC)cc3c2=O)cc1`, the Potency result is “inactive”.

`CC1CSc2nnc(CCc3ccccc3)n21` (centres undefined): the Potency entry was “inactive”.

Consider `O=C(C1CCN(Cc2ccc(Cl)cc2)CC1)N1CCN(Cc2ccc3c(c2)OCO3)CC1`, for which the Potency result was “inactive”.

As for `COc1ccc(-c2noc(-c3ccc(N4CCN(c5ccccc5)CC4)c([N+](=O)[O-])c3)n2)cc1OC`, the Potency result was “inactive”.

Turning to `O=C(O)CCn1cc(/C=C/C(=O)c2ccc(Cl)cc2)c(-c2cccc(Br)c2)n1`, the Potency entry is “inactive”.

As to `C=CS(=O)c1sc(Cl)c(N2CCOCC2)c1[N+](=O)[O-]` (centres undefined), the Potency is 0.199 µM (active).

Regarding `O=C(CNC(=O)c1ccccc1)Oc1ccc([N+](=O)[O-])cc1`, the Potency was 11.2 µM (active).

On to `CCN(CC(=O)NCc1ccc(Cl)cc1)C(=O)c1c(C)noc1C`, for which the Potency result was “inactive”.

As to `COc1ccccc1CNC(=O)c1ccc(CS(=O)c2ccccc2Cl)o1` (centres undefined), the Potency result was “inactive”.

For the compound `Cc1nc(-c2ccc(Cl)cc2)sc1C(=O)CBr`, the Potency was 39.8 µM (active).

For the compound `Cc1ccc(-c2nn3c(=O)cc(CN4CCN(C(=O)Nc5cccc(C(F)(F)F)c5)CC4)nc3s2)cc1`, the Potency result was “inactive”.

As to `O=C(NC1(C(F)(F)F)N=C(c2ccccc2)N(C2CCCCC2)C1=O)c1ccccc1F` (centres undefined), the Potency entry was “inactive”.

As for `O=C(CCS(=O)(=O)c1ccccc1)N(Cc1cccnc1)c1nc2c(F)cccc2s1`, the Potency was 0.562 µM (active).
